Reference: PubChem BioAssay
Active and inactive are the calls of the source.

Tests used:
[1] = binders of probe aFSTL3 on microarray, primary screen, stem cell growth factor project, biochemical, small-molecule microarray, fluorescence 635/667 (AID 1064); conditions: higher = more signal;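 further: measures binding of the biotinylated anti-FSTL3 antibody to printed compounds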
[2] = binders from COS7 lysate, DM2A8 probe, primary screen, torsin A project, cell lysate, small-molecule microarray, fluorescence 635/667 (AID 1065); conditions: higher = more signal, COS7 lysate expressing mutant human TOR1A
[3] = binders of probe aFGF2 on microarray, primary screen, stem cell growth factor project, biochemical, small-molecule microarray, fluorescence 635/667 (AID 1067); conditions: higher = more signal;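 further: measures binding of biotinylated aFGF2 protein to printed compounds on slides; z-score merges feature fluorescence and signal-to-noise across triplicate slides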
[4] = binders of probe aFGF10 on microarray, primary screen, stem cell growth factor project, biochemical, small-molecule microarray, fluorescence 635/667 (AID 1071); conditions: higher = more signal;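 further: score merges 667 nm spot intensity and signal to noise from triplicate slides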
[5] = molecular target: Neurogenic locus notch homolog protein 2 (Homo sapiens) (UniProt Q04721); experiment: Notch2 binders on small-molecule microarrays, primary screen, biochemical, small-molecule microarray, 635 nm fluorescence, stem cell growth factors (AID 1073); conditions: Notch2 binding, higher = more signal
Neurogenic locus notch homolog protein 2 (Homo sapiens), sequence (Q04721 whole entry, looked up, canonical isoform): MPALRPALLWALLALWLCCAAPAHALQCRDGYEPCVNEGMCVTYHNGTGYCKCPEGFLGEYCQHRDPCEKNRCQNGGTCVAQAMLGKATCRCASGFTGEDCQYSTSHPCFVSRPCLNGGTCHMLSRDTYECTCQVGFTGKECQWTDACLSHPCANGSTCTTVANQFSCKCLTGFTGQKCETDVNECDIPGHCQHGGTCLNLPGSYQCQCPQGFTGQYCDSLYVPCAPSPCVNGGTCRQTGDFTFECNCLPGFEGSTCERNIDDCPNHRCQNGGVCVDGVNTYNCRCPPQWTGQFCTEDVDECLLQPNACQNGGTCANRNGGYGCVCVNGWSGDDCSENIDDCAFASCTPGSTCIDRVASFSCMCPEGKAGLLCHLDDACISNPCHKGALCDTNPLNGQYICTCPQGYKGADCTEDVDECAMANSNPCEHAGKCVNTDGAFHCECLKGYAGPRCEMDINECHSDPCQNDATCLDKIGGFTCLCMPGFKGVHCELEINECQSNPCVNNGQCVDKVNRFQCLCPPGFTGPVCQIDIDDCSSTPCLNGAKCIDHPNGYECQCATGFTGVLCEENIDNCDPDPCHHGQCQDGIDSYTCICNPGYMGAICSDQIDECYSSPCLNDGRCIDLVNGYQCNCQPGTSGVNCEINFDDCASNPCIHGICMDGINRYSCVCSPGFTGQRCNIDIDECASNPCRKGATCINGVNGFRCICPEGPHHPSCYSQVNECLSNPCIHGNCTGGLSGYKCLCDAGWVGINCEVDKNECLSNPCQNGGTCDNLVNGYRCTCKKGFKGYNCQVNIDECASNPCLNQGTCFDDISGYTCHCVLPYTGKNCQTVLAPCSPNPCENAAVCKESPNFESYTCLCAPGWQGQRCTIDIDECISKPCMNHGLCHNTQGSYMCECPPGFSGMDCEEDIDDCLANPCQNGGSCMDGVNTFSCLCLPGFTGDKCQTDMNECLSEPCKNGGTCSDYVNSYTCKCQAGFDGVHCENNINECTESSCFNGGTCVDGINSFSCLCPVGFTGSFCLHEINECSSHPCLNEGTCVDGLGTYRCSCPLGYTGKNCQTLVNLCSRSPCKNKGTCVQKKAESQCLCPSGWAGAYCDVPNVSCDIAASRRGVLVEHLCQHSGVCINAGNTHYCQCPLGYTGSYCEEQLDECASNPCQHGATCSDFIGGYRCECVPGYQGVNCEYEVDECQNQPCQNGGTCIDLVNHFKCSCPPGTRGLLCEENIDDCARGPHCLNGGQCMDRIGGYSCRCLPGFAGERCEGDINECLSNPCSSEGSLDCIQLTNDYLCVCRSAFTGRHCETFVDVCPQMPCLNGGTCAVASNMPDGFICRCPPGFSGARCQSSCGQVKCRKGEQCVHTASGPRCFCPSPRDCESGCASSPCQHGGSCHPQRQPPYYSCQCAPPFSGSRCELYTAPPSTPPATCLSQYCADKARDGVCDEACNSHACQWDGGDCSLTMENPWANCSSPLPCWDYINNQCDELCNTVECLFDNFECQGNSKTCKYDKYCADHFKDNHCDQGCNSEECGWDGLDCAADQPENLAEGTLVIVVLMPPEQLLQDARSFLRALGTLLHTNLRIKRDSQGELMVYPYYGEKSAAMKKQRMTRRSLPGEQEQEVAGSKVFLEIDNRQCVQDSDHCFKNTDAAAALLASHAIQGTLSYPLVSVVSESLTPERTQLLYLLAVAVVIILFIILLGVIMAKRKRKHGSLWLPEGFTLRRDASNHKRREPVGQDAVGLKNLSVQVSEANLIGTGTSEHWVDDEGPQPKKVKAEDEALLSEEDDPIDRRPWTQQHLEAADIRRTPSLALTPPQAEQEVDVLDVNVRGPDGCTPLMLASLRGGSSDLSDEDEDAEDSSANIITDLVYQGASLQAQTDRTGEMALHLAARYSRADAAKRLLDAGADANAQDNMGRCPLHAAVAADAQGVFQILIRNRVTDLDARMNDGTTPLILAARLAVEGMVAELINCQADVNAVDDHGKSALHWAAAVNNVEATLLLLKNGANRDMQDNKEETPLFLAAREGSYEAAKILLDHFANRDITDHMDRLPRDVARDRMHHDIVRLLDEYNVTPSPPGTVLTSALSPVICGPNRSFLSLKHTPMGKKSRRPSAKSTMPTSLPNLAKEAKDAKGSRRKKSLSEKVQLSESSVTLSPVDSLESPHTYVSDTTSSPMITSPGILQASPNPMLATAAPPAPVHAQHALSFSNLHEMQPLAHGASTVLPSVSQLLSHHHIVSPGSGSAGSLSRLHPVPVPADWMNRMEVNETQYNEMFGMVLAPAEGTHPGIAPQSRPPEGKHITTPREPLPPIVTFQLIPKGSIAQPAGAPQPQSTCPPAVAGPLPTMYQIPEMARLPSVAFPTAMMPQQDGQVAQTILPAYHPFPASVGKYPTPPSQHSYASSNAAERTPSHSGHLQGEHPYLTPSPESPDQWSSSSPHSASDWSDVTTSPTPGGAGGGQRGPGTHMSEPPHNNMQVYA

[6] = molecular target: Pro-neuregulin-1, membrane-bound isoform (Homo sapiens) (UniProt Q02297); experiment: NRG1 binders on small-molecule microarrays, primary screen, psychiatric disease protein project, biochemical, small-molecule microarray, fluorescence 635/667 (AID 1075); conditions: NRG1 binding, 635 nm fluorescence, higher = more signal;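 further: score combines 667 nm spot fluorescence with signal to noise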
Pro-neuregulin-1, membrane-bound isoform (Homo sapiens), sequence (Q02297 whole entry, looked up, the tested form may be a part, canonical isoform): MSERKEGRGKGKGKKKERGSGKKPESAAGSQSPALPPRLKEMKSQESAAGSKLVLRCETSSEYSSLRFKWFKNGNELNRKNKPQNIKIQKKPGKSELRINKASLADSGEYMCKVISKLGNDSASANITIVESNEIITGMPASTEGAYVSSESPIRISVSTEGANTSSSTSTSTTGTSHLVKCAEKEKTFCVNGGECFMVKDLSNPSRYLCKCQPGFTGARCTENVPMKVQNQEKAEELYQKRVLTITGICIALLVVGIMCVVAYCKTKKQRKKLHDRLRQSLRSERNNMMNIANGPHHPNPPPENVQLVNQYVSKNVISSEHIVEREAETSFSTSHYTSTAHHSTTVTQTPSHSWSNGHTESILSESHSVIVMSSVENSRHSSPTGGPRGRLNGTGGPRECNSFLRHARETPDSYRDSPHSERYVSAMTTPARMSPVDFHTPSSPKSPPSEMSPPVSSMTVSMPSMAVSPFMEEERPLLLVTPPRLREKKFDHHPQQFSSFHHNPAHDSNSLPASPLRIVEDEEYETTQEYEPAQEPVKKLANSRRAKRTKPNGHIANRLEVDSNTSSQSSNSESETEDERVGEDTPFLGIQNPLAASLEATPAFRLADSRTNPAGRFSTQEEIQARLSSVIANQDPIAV

[7] = system: Neuregulin-1 EGF-like domain; experiment: binders of neuregulin-1 EGF-like domain, primary screen, biochemical, small-molecule microarray, 635 nm fluorescence (AID 1081); conditions: small-molecule microarray binding, higher = more signal;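 further: binding of the protein to compounds printed on small-molecule microarray slides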
[8] = FRG1 promoter luciferase signal modulators, primary screen, FRG1 inhibition for FSHD, cell-based, C2C12 myotubes, firefly/Renilla luciferase, luminescence (AID 1084); conditions: higher = more signal, called active from +8 up or from −8 down
[9] = binders of probe aFST on microarray, primary screen, stem cell growth factor project, biochemical, small-molecule microarray, fluorescence 635/667 (AID 1086); conditions: higher = more signal;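 further: score merges 667 nm fluorescence with signal-to-noise of each printed compound spot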
[10] = binders of probe aHhip on microarray, primary screen, stem cell growth factor project, biochemical, small-molecule microarray, fluorescence 635/667 (AID 1087); conditions: higher = more signal;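 further: score merges spot fluorescence at 667nm with spot signal to noise ratio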
[11] = system: PRMT1 (protein arginine N-methyltransferase 1); experiment: PRMT1 binders on small-molecule microarrays, primary screen, biochemical, small-molecule microarray, 635 nm fluorescence (AID 1088); conditions: small-molecule microarray binding, higher = more signal;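 further: binding of Prmt1 protein to compounds spotted on small-molecule microarray slides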
[12] = yeast growth modulation, basal conditions, primary screen, YJM789 clinical isolate, OD600, 24 h (AID 1089);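 further: growth of clinical yeast isolate S. cerevisiae YJM 789 seeded 1000 cells per well; test concentration not given here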; conditions: S. cerevisiae YJM789 growth, higher = more signal, called active from +8 up or from −8 down
[13] = fission yeast growth modulation, primary screen, strain 972, OD600, 24 h, no modulator (AID 1090);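 further: basal condition with compound alone and no growth modifier present; test concentration not given here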; conditions: S. pombe 972 growth, higher = more signal, called active from +8 up or from −8 down
[14] = S. cerevisiae growth modulation with rapamycin, primary screen, strain BY4716, OD600, 96 h (AID 1091); conditions: higher = more signal, called active from +8 up or from −8 down; further: test concentration not given here
[15] = molecular target: Torsin-1A-interacting protein 2 (Homo sapiens) (UniProt Q8NFQ8); experiment: LULL1 binders on small-molecule microarray, primary screen, cell lysate, human LULL1 lysate, 635/667 nm fluorescence (AID 1092); conditions: hLULL1 lysate binding, 635 nm fluorescence, higher = more signal;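 further: probe is lysate of COS7 cells overexpressing human LULL1; score merges per-feature 667 nm fluorescence with signal-to-noise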
Torsin-1A-interacting protein 2 (Homo sapiens), sequence (Q8NFQ8 whole entry, looked up): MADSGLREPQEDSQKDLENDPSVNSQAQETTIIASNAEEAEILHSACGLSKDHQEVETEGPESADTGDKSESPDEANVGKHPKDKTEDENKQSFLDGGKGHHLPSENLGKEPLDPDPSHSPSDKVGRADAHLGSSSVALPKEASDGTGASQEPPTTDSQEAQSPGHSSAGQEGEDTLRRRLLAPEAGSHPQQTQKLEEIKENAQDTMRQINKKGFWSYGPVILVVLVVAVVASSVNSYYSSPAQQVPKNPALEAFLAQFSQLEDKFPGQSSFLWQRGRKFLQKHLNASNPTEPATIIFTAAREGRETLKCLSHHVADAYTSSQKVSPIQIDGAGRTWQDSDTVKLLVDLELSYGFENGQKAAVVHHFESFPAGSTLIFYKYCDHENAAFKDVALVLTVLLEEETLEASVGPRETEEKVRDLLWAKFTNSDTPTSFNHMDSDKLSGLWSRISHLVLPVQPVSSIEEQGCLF

[16] = E. coli growth modulation, two-sided OD650, primary screen, E. coli filamentation project, strain DRC41, 24 h (AID 1093); conditions: OD650, 24 h, higher = more signal, called active from +8 up or from −8 down;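 further: MC1000 strain lacking acrAB efflux and sulA so SOS filamentation is blocked; test concentration not given here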
[17] = small-molecule microarray binders of probe aLefty2, primary screen, biochemical, biotinylated probe, 635/667 nm fluorescence (AID 1094); conditions: higher = more signal;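 further: score merges spot fluorescence near 667 nm with spot signal-to-noise ratio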
[18] = system: Noggin (protein binding on small-molecule microarray); experiment: Noggin binders on small-molecule microarray, primary screen, biochemical, 635/667 nm fluorescence (AID 1095); conditions: 635 nm fluorescence, higher = more signal;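 further: score merges 667 nm feature fluorescence with signal to noise over triplicate slides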
[19] = molecular target: Neurogenic locus notch homolog protein 3 (Homo sapiens) (UniProt Q9UM47); experiment: NOTCH3 binders on small-molecule microarray, primary screen, biochemical, 635/667 nm fluorescence (AID 1096); conditions: NOTCH3 binding, 635 nm fluorescence, higher = more signal
[20] = small-molecule microarray binders of probe aEGFR, primary screen, biochemical, biotinylated probe, 635/667 nm fluorescence (AID 1097); conditions: higher = more signal;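 further: probe is a biotinylated anti-EGFR antibody binding compounds printed on slides; score combines fluorescence near 667 nm and signal to noise of each spot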

SMILES | composite z-score [1] | composite z-score [2] | composite z-score [3] | composite z-score [4] | composite z-score [5] | composite z-score [6] | composite z-score [7] | z-score [8] | composite z-score [9] | composite z-score [10] | composite z-score [11] | z-score [12] | z-score [13] | z-score [14] | composite z-score [15] | z-score [16] | composite z-score [17] | composite z-score [18] | composite z-score [19] | composite z-score [20]
C/C=C/[C@H](CCn1cc([C@H](O)c2ccccc2)nn1)[Si](C)(C)c1ccc(OC)cc1 | 1.18 | -0.153 | -0.234 | -0.071 | -1.51 | 0.0287 | -0.0288 | -0.488 (inactive) | -1.04 | -0.374 | -0.144 | -0.298 (inactive) | -1.05 (inactive) | -0.229 (inactive) | 0.0061 | 0.0004 (inactive) | -0.139 | -0.953 | -0.999 | -0.375
C=CCNC(=O)[C@H]1[C@@H]2C(=O)O[C@@H](c3ccccc3)[C@@H](c3ccccc3)N2[C@@H](c2ccc(OCCO)cc2)[C@]12C(=O)N(C(=O)OCCOC)c1ccc(C#CC3(O)CCCCCC3)cc12 | -0.0322 | 1.14 | -0.0627 | 0.527 | 1.03 | 0.764 | 1.31 | -0.313 (inactive) | 0.422 | 0.113 | 1.54 | 1.95 (inactive) | 0.97 (inactive) | 6.64 (inactive) | 2.42 | 1.08 (inactive) | -0.0319 | 1.6 | 1.04 | 0.122
COCC1C2CC[C@H]3C(OCc4ccc(F)cc4C(F)(F)F)OC[C@]4(C)[C@H]3C2=C(CN4C(=O)OC(C)(C)C)[C@H](C)C1COC (stereo not given in full) | 0.409 | 0.0838 | 0.0807 | 0.224 | 1.58 | 2.05 | 0.782 | -0.255 (inactive) | 0.945 | -0.0672 | 0.61 | -0.886 (inactive) | 1.04 (inactive) | -0.2 (inactive) | 3.48 | -1.02 (inactive) | 0.522 | -0.761 | 0.96 | 0.0598
COc1ccc([Si](C)(C)[C@H]2[C@H](CCO)O[C@@]3(C(=O)N(Cc4ccccc4)c4ccc(N5C(=O)COc6ccccc65)cc43)[C@@H]2C)cc1 | 0.253 | -0.113 | -0.0692 | 0.264 | 0.167 | 1.06 | 0.487 | -1.69 (inactive) | 0.0228 | 0.357 | -0.171 | 0.773 (inactive) | -0.494 (inactive) | 5.54 (inactive) | 1.14 | 1.45 (inactive) | 0.0365 | 0.177 | 0.246 | -0.126
[N-]=[N+]=NCc1ccccc1C[C@]1(C(=O)N2CCOCC2)N=C(c2ccc(OCCCO)cc2)O[C@H]1c1ccccc1 | 0.303 | 0.18 | -0.0455 | 0.686 | 0.412 | 0.766 | 0.542 | -3.67 (inactive) | 0.912 | -0.0994 | 1.46 | -0.432 (inactive) | -9.19 (active) | 31.6 (active) | 2.33 | 1.33 (inactive) | -0.162 | 1.15 | 0.673 | -0.0509
O=C1OCC=C[C@H]2OC34C=CCN(c5ccc(Cl)cc5)C(=O)[C@H]3N(CCCO)C(=O)[C@@H]4[C@@H]12 (stereo not given in full) | 0.768 | -0.38 | -0.0847 | -0.573 | -1.6 | 0.3 | 1.41 | -0.0992 (inactive) | -0.415 | -0.277 | 0.631 | 0.0783 (inactive) | -0.252 (inactive) | 0.0814 (inactive) | 2.56 | 1.3 (inactive) | -0.0783 | -0.996 | -0.478 | -0.28
OCCCc1cc[n+](Cc2cccc(OC(F)(F)F)c2)cc1 | 0.451 | 0.451 | -0.085 | -0.389 | 0.272 | 0.564 | 1.47 | 1.7 (inactive) | 0.676 | -0.125 | 1.54 | -0.747 (inactive) | -3.01 (inactive) | 0.71 (inactive) | 3.24 | -1.65 (inactive) | 0.2 | 0.962 | 1.04 | -0.0084
Cc1cccc(/C=C/C=O)c1 | -0.305 | -0.582 | -0.0996 | 0.0071 | -0.663 | 0.27 | 0.928 | 0.641 (inactive) | 0.211 | -0.056 | 0.425 | 0.897 (inactive) | -4.56 (inactive) | -0.104 (inactive) | 1.54 | -0.0384 (inactive) | -0.186 | 0.0535 | -0.136 | -0.246
